# Source: PubChem BioAssay (Tox21)
# Several values for one entry are separate records, joined by “and”; a condition that tells them apart may be missing. Equal entries are not always repeated. Unmarked numbers belong to inactive results. Where a structure was tested more than once in an assay, its records may differ in their call. Activity calls are given as the source filed them. The call rests on the fitted dose curve.
# Assay: qHTS assay to identify small molecule agonists of the estrogen related receptor (ERR) signaling pathway from Tox21 library (AID 1224849); further: nearly all actives have a fitted effect of over 15% in size
# Details: ERR reporter cell line, ONE-Glo luciferase, 18 h; at 42.5 µM (top of the series)
# In short: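 Cells carrying the ERR reporter were plated and allowed to settle for 6 h, exposed to library compounds for 18 h at 37 C, then lysed with ONE-Glo and luminescence measured.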
# On the % scale 0 is the no-effect control and ±100 the full control effect.
row,Structure (SMILES),"activity change, positive = activation"
1,Cc1c(OCC(F)(F)F)ccnc1CS(=O)c1nc2ccccc2[nH]1 (stereo not drawn),-8.69% (active)
2,Cc1ccc(C(=O)c2cc(O)c(O)c([N+](=O)[O-])c2)cc1,-49.4%
3,C#C[C@]1(O)CC[C@H]2[C@@H]3CCC4=Cc5oncc5C[C@]4(C)[C@H]3CC[C@@]21C,-54.8%
4,O=C1OC2(c3cc(Br)c(O)c(Br)c3Oc3c2cc(Br)c(O)c3Br)c2c(Cl)c(Cl)c(Cl)c(Cl)c21,-3.67%
5,COc1cccc2c1C(=O)c1c(O)c3c(c(O)c1C2=O)C[C@@](O)(C(=O)CO)C[C@@H]3O[C@H]1C[C@H](N)[C@H](O)[C@H](C)O1,-2.08% and 0.0204%
6,CCCCc1oc2ccccc2c1C(=O)c1cc(I)c(OCCN(CC)CC)c(I)c1,-36% and -39.6%

# Same assay, conditions: ERR reporter cell line, ONE-Glo luciferase, 18 h; at 92.4 µM (top of the series)
row,Structure (SMILES),"activity change, positive = activation"
1,CCCCC/C=C/C=C/C=O,-1.92% and -41.4%
2,CC(CCC(=O)O)(c1ccc(O)cc1)c1ccc(O)cc1,1.54% and 1.03%
3,c1ccc2sc(SSN3CCOCC3)nc2c1,4.82% and -28.8%
4,O=C(/C=C/C=C/c1ccc2c(c1)OCO2)N1CCCCC1,24.4% (active) and 12.9% (active)
5,Cc1c(OCC(F)(F)F)ccnc1CS(=O)c1nc2ccccc2[nH]1 (stereo not drawn),-7.88%
6,Nc1ncnc2nc[nH]c12,111% (active)
7,Cc1ccc(C(=O)c2cc(O)c(O)c([N+](=O)[O-])c2)cc1,-70.9%
8,C#C[C@]1(O)CC[C@H]2[C@@H]3CCC4=Cc5oncc5C[C@]4(C)[C@H]3CC[C@@]21C,-70.8%
9,O=C1OC2(c3cc(Br)c(O)c(Br)c3Oc3c2cc(Br)c(O)c3Br)c2c(Cl)c(Cl)c(Cl)c(Cl)c21,-28%
10,O=[N+]([O-])c1ccc2c(c1)Cc1ccccc1-2,1.03% and -0.93%
11,S=C(NC1CCCCC1)NC1CCCCC1,-59.4% and -64.8%
12,c1cc(N(CC2CO2)CC2CO2)ccc1OCC1CO1 (stereo not drawn),-51.1% and -59.2%
